Source: PubChem
An excerpt weighted towards active compounds, which were near 11% of everything screened.
AMA1 RON2 block – AMA1-RON2 (P. falciparum) interaction inhibition; AlphaScreen AMA1-biotinylated RON2 peptide binding; Potency, µM (titrated, usually from 58.2 µM), without a hit: at the top dose activity change, negative = inhibition, usual class: inhibitors; 0.2% of 360,000 active;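 further: 0% = vehicle wells and -100% = peptide control; nearly all actives have a fitted effect of over 45% in size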
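AMA1 (3D7) with his tag at 25 nM final met compounds first, then biotinylated RON2 peptide at 25 nM; detection used donor plus acceptor beads, 10 µg/mL apiece, read by AlphaScreen after 30 min at room temperature.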
HCV inh – blocks hepatitis C virus. Huh7.5.1 HCVcc-Cre infection, luciferase reporter, 44 h. Potency, µM (top dose mostly 41.8 µM), without a hit: at the top dose activity change, negative = inhibition, actives largely listed as inhibitors. 3.4% of 340,000 active
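After 44 h co-culture of compound, cells and HCVcc-Cre (~0.5 moi), substrate is added for 15 min at room temperature and luciferase measured over 15 sec. Cells were seeded at 1,000/well and pre-cultured 4 h.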
Pf growth 96h – P. falciparum growth inhibition at 96 hour, primary screen for plastid delayed-death inhibitors; P. falciparum luciferase reporter growth, 96 h; Potency, µM (highest dose often 28.7 µM), for the others: at the highest dose activity change, negative = inhibition, actives largely listed as inhibitors; 6.9% of 320,000 active; AID 504834
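Cell-based qHTS: luciferase-tagged P. falciparum in erythrocytes (2% hematocrit, 0.05% parasitemia final) incubated with compounds for 96 hours, 37 C, 5% CO2; luciferase detection reagent then added and luminescence measured.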
Pf growth 48h – P. falciparum growth inhibition at 48 hours (one generation); Potency, µM (titrated, usually from 28.7 µM), without a hit: top-dose activity change, negative = inhibition, usual class: inhibitors; 5.9% of 310,000 active; P. falciparum luciferase growth in erythrocytes, 48 h
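A one-generation exposure of luciferase-tagged malaria parasites in RPMI 1640/Albumax erythrocyte culture, 37 C and 5% CO2. Inhibition is inferred from decreased luminescence after adding detection reagent.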
* marks the source's active call; other numbers are inactive results; ? = inconclusive; nt = no result shown; [ ] = dose if it differs, or a comment. The call rests on the fitted dose curve; in most records, active means well fitted curve in the direction sought with a large enough effect; inconclusive means small, poorly fitted or top-dose-only effect, or another doubt; inactive means no such curve, though single readings can be large; an effect the other way counts as inactive or inconclusive. Unless noted, on the % scale 0 is the no-effect control and ±100 the full control effect; potency means the concentration at half of the fitted maximal effect.

SMILES	AMA1 RON2 block	HCV inh	Pf growth 96h	Pf growth 48h
Cc1ccccc1OCC(=O)Nc1ccc2[nH]ncc2c1	-13.6%	-15.8%	11.7µM*	23.1%
C#CCOCCOCCOCCNc1nc(N2CCN(C(=O)CCCCCCCCCCNC(=O)[C@@H](CCC(=O)O)n3cc(CCCCCN)nn3)CC2)nc(N2CCN(C(=O)CCCCCCCCCCNC(=O)[C@@H](CCC(=O)O)n3cc(CCCCCN)nn3)CC2)n1	7.3%	4.0%	?	2.94µM*
COCCNC(=O)C1=C(N)C(C(=O)Nc2ccc(C)c(S(=O)(=O)N3CCCCC3)c2)SC1=Nc1ccc(C)cc1C (centres undefined)	43.2%	0.0%	?	nt
Cc1ccc(-n2nc(C)c(NC(=O)CCl)c2C)cc1C	9.8%	3.55µM*	-0.8%	4.15µM*
O=C(O)C[C@H]1c2ccccc2S(=O)(=O)N1c1ccccc1	6.9%	-3.1%	nt	nt
Cn1c(COc2ccccc2)nnc1SCc1nc2ccccc2[nH]1	42.2%	5.9%	1.47µM*	-14.2%
C/C(=N\NC(=O)c1cccc(N/N=C(\C)c2ccc([N+](=O)[O-])cc2)c1)c1ccc([N+](=O)[O-])cc1	23.3%	-26.6%	4.15µM*	1.65µM*
O=C(Nc1c(F)cc(F)cc1Br)c1cccnc1	-7.1%	16.9%	50.1%	-6.2%
COC(=O)C(Cc1c[nH]c2ccccc12)NC(C)=O (centres undefined)	-5.5%	10.7%	4.15µM*	-6.5%
Cc1c(C(=O)c2ccc([N+](=O)[O-])cc2)c(=O)n(C)c(=O)n1C	6.9%	20.8%	-4.5%	-4.4%
CC(C(=O)N(C)c1ccccc1)N1CCN(C(=O)c2ccccc2)CC1 (centres undefined)	30.5%	24.0%	0.9%	19.7%
O=C(CSc1ccc(F)cc1)Nc1ccc2c(c1)C(=O)NC2=O	4.5%	12.2%	79.6%	23.7%
COc1cc(-c2coc3c(C(=O)NCc4ccc(N(C)C)cc4)cccc23)ccc1O	31.6µM*	nt	nt	nt
Cn1cc(S(=O)(=O)N2CCCC2)cc1C(=O)NCc1ccccc1Cl	7.0%	-29.8%	-4.2%	-19.7%
COc1cccc2cc(C(=O)C3=C(O)C(=O)N(CCN4CCOCC4)C3c3cccc(Cl)c3)oc12 (centres undefined)	1.1%	5.5%	88.2%	-9.5%
COCc1c(C(=O)OC)nnn1-c1ccc(C(F)(F)F)cc1[N+](=O)[O-]	-6.1%	-7.7%	198.5%	?
Cc1cccc(NC(=O)COC(=O)c2ccc3c(c2)OCO3)c1C	-9.6%	14.9%	-11.4%	0.0%
COc1cc2c(cc1OC)C(C)N(C(=O)c1cc3c(C)cc(C)cc3[nH]1)CC2 (centres undefined)	-11.3%	22.4µM*	13.1µM*	10.4µM*
S=C(Nc1cccc(Cl)c1)Nc1cccc2cnccc12	-9.8%	?	4.15µM*	0.0%
O=C1C=C(OCCF)CC(c2ccc(Br)cc2)O1 (centres undefined)	-4.2%	nt	nt	nt
CCOC(=O)c1c(-n2c(C)cc(/C=C3\C(=O)NC(=O)N(C)C3=O)c2C)sc2c1CCCC2	3.8%	14.1µM*	3.7µM*	?
CCNC(=S)NNC(=O)c1cc(-c2cccc(OC)c2)nc2ccccc12	18.2%	20.7%	-27.1%	-4.5%
COc1ccc(-c2nc(NC(=O)c3[nH]c(C)c(C(C)=O)c3C)sc2C)cc1	-15.7%	1µM*	?	-26.9%
CC(C)(C)c1nc2ccccc2c2nnc(SCC(=O)Nc3nc4ccccc4s3)n12	?	12.6µM*	34.6%	-4.7%
Cc1ccc(NC(=O)/C=C/c2ccco2)cc1S(=O)(=O)N1CCCCCC1	-6.8%	2.82µM*	nt	nt
SMILES	AMA1 RON2 block	HCV inh	Pf growth 96h	Pf growth 48h
Cc1ccc(S(=O)(=O)N2CCC(C(=O)Nc3ccccc3N3CCCC3)CC2)c(C)c1	-22.2%	?	?	9.28µM*
c1ccc(Cn2c(SCc3cn4cccnc4n3)nnc2-c2ccco2)cc1	-20.7%	26.6%	11.7µM*	27.1%
Cc1ccc(OC[C@H](O)[C@H](C)NC(C)C)c2c1CCC2	-3.1%	-28.3%	?	9.28µM*
CN(Cc1ccccc1)C(=O)c1cccc(NC(=O)Cc2ccc(NC(=O)C3CCCN(C(=O)C4CCCCC4)C3)cc2)c1 (centres undefined)	-5.5%	7.94µM*	nt	nt
Cc1ccc(S(=O)(=O)Nc2ccc3cn[nH]c3c2)c(C)c1	-2.4%	3.9%	-10.4%	?
Cc1ccc(C(=O)c2ccccc2C(=O)OCC(=O)NC(C)(C)C)cc1	-8.6%	-2.1%	-0.7%	4.3%
